Experimental data as given in PubChem BioAssay (NCATS).
Records with an inconclusive call do not appear. Calls of active or inactive are those of the source. Calls follow the shape of the dose curve; as a rule, active = well fitted cell-killing curve with a large enough effect; inconclusive = small, poorly fitted or top-dose-only effect, or effect the other way; inactive = flat fitted curve, though single readings scatter.

How the values were obtained:
Test in all cases: Primary qHTS to identify gynecologic anti-cancer compounds using libraries of approved drugs and bioactive compounds (AID 1345084); also: nearly all actives have a fitted effect of over 55% in size
C33A = details: Gynecologic cancer cell panel viability, ATPlite luminescence, 48 h; series mostly up to 57.5 µM
Outline: (§1)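 Cells, 1,000 per well, plated 16 h, then exposed 48 h at 37 C to compounds. Viability by ATPlite luminescence after 15 min at room temperature.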

CAOV3 = details: Gynecologic cancer cell panel viability, ATPlite luminescence, 48 h; series mostly up to 57.5 µM
Outline: as §1

CASKI = details: Gynecologic cancer cell panel viability, ATPlite luminescence, 48 h; series mostly up to 57.5 µM
Outline: as §1

Es-2 = details: Gynecologic cancer cell panel viability, ATPlite luminescence, 48 h; series mostly up to 57.5 µM
Outline: as §1

HeLa = details: Gynecologic cancer cell panel viability, ATPlite luminescence, 48 h; series mostly up to 57.5 µM
Outline: as §1

Hek293T = details: Gynecologic cancer cell panel viability, ATPlite luminescence, 48 h, control line for the selectivity index; series mostly up to 57.5 µM
Outline: as §1

JEG-3 = details: Gynecologic cancer cell panel viability, ATPlite luminescence, 48 h; series mostly up to 57.5 µM
Outline: as §1

OV90 = details: Gynecologic cancer cell panel viability, ATPlite luminescence, 48 h; series mostly up to 57.5 µM
Outline: as §1

PA-1 = details: Gynecologic cancer cell panel viability, ATPlite luminescence, 48 h; series mostly up to 57.5 µM
Outline: as §1

Tov-21-G = details: Gynecologic cancer cell panel viability, ATPlite luminescence, 48 h; series mostly up to 57.5 µM
Outline: as §1

Tov112D = details: Gynecologic cancer cell panel viability, ATPlite luminescence, 48 h; series mostly up to 57.5 µM
Outline: as §1
% is scaled to controls: 0 for no effect and ±100 for the full control effect.

Cc1nc(C)c(-c2ccc(C3CCC(CC(=O)O)CC3)cc2)nc1C(N)=O (stereo unspecified)
inactive: Potency (C33A) | Potency (CAOV3) | Potency (CASKI) | Potency (Es-2) | Potency (HeLa) | Potency (Hek293T) | Potency (JEG-3) | Potency (OV90) | Potency (PA-1) | Potency (Tov-21-G) | Potency (Tov112D)

CC(=O)c1ccc2c(c1)C(O)C(C(C)(C)O)O2 (stereo unspecified)
inactive: Potency (C33A) | Potency (CAOV3) | Potency (CASKI) | Potency (Es-2) | Potency (HeLa) | Potency (Hek293T) | Potency (JEG-3) | Potency (OV90) | Potency (PA-1) | Potency (Tov-21-G) | Potency (Tov112D)

O=S(=O)(c1ccc(S(=O)(=O)n2cnc3ccccc32)cc1)N1CCCCCC1
inactive: Potency (C33A) | Potency (CAOV3) | Potency (CASKI) | Potency (Es-2) | Potency (HeLa) | Potency (Hek293T) | Potency (JEG-3) | Potency (OV90) | Potency (PA-1) | Potency (Tov-21-G) | Potency (Tov112D)

CCCCOC(=O)NC(=O)C1c2ccccc2Oc2ccccc21
inactive: Potency (C33A) | Potency (CAOV3) | Potency (CASKI) | Potency (Es-2) | Potency (HeLa) | Potency (Hek293T) | Potency (JEG-3) | Potency (OV90) | Potency (PA-1) | Potency (Tov-21-G) | Potency (Tov112D)

O=C(c1ccc2nccnc2c1)N1CCCCC1
inactive: Potency (C33A) | Potency (CAOV3) | Potency (CASKI) | Potency (Es-2) | Potency (HeLa) | Potency (Hek293T) | Potency (JEG-3) | Potency (OV90) | Potency (PA-1) | Potency (Tov-21-G) | Potency (Tov112D)

O=C(O)CC1CCC(c2ccc(-c3ccc4nc(C(=O)NCc5ccc(OC(F)(F)F)cc5)cn4c3)cc2)CC1 (stereo unspecified)
inactive: Potency (C33A) | Potency (CAOV3) | Potency (CASKI) | Potency (Es-2) | Potency (HeLa) | Potency (Hek293T) | Potency (JEG-3) | Potency (OV90) | Potency (PA-1) | Potency (Tov-21-G) | Potency (Tov112D)

NC(=O)[C@H](O[C@@H]1O[C@H](CO)[C@@H](O)[C@H](O)[C@H]1O)c1ccccc1
inactive: Potency (C33A) | Potency (CAOV3) | Potency (CASKI) | Potency (Es-2) | Potency (HeLa) | Potency (Hek293T) | Potency (JEG-3) | Potency (OV90) | Potency (PA-1) | Potency (Tov-21-G) | Potency (Tov112D)

CCCC1(c2ccccc2)NC(=O)N(CC(=O)N(C)Cc2c(F)cccc2Cl)C1=O (stereo unspecified)
inactive: Potency (C33A) | Potency (CAOV3) | Potency (CASKI) | Potency (Es-2) | Potency (HeLa) | Potency (Hek293T) | Potency (JEG-3) | Potency (OV90) | Potency (PA-1) | Potency (Tov-21-G) | Potency (Tov112D)

CC(C)=CCC[C@](C)(O[C@@H]1O[C@H](CO[C@@H]2O[C@H](CO)[C@@H](O)[C@H](O)[C@H]2O)[C@@H](O)[C@H](O)[C@H]1O)C1CC[C@]2(C)[C@@H]1[C@H](O)CC1[C@@]3(C)CC[C@H](O[C@@H]4O[C@H](CO)[C@@H](O)[C@H](O)[C@H]4O[C@@H]4O[C@H](CO)[C@@H](O)[C@H](O)[C@H]4O)C(C)(C)[C@@H]3CC[C@]12C (stereo partly specified)
inactive: activity change, negative = cytotoxicity (C33A) 0.112% [at 11.6 µM] | activity change, negative = cytotoxicity (CAOV3) 10.1% [at 11.6 µM] | activity change, negative = cytotoxicity (CASKI) 27.8% [at 11.6 µM] | activity change, negative = cytotoxicity (Es-2) -0.241% [at 11.6 µM] | activity change, negative = cytotoxicity (HeLa) -0.531% [at 11.6 µM] | activity change, negative = cytotoxicity (Hek293T) -3.2% [at 11.6 µM] | activity change, negative = cytotoxicity (JEG-3) -5.88% [at 11.6 µM] | activity change, negative = cytotoxicity (OV90) 2.46% [at 11.6 µM] | activity change, negative = cytotoxicity (PA-1) 0.278% [at 11.6 µM] | activity change, negative = cytotoxicity (Tov-21-G) 1.55% [at 11.6 µM] | activity change, negative = cytotoxicity (Tov112D) 0.741% [at 11.6 µM]

O=C1OCC(c2ccccc2)=C1Cc1ccccc1
inactive: Potency (C33A) | Potency (CAOV3) | Potency (CASKI) | Potency (Es-2) | Potency (HeLa) | Potency (Hek293T) | Potency (JEG-3) | Potency (OV90) | Potency (PA-1) | Potency (Tov-21-G) | Potency (Tov112D)

CC1(C)CC[C@]2(C(=O)O[C@@H]3O[C@H](CO)[C@@H](O)[C@H](O)[C@H]3O)CC[C@]3(C)C(=CCC4[C@@]5(C)C[C@@H](O)[C@H](O)C(C)(C)C5CC[C@]43C)C2[C@@H]1O (stereo partly specified)
inactive: Potency (C33A) | Potency (CAOV3) | Potency (CASKI) | Potency (Es-2) | Potency (HeLa) | Potency (Hek293T) | Potency (JEG-3) | Potency (OV90) | Potency (PA-1) | Potency (Tov-21-G) | Potency (Tov112D)

OC[C@@]1(O)CO[C@@H](OC[C@H]2O[C@@H](Oc3c[nH]c4ccccc34)[C@H](O)[C@@H](O)[C@@H]2O)[C@@H]1O
inactive: Potency (C33A) | Potency (CAOV3) | Potency (CASKI) | Potency (Es-2) | Potency (HeLa) | Potency (Hek293T) | Potency (JEG-3) | Potency (OV90) | Potency (PA-1) | Potency (Tov-21-G) | Potency (Tov112D)

CC(=O)OC1CC2C3(C)CCC(OC(=O)CC(=O)O)C(C)(C)C3CCC2(C)C2(C)CCC(C3(C)CCC(=O)O3)C12 (stereo unspecified)
inactive: Potency (C33A) | Potency (CAOV3) | Potency (CASKI) | Potency (Es-2) | Potency (HeLa) | Potency (Hek293T) | Potency (JEG-3) | Potency (OV90) | Potency (PA-1) | Potency (Tov-21-G) | Potency (Tov112D)

C/C1=C\CC[C@H](C)CCO[C@@H]2O[C@H](CO[C@@H]3OC[C@](O)(COC1=O)[C@H]3O)[C@@H](O)[C@H](O)[C@H]2O
inactive: Potency (C33A) | Potency (CAOV3) | Potency (CASKI) | Potency (Es-2) | Potency (HeLa) | Potency (Hek293T) | Potency (JEG-3) | Potency (OV90) | Potency (PA-1) | Potency (Tov-21-G) | Potency (Tov112D)

CC(C)(O)c1ccc2c(c1)C(O)C[C@H]1[C@](C)(C(=O)O)CCC[C@]21C (stereo partly specified)
inactive: Potency (C33A) | Potency (CAOV3) | Potency (CASKI) | Potency (Es-2) | Potency (HeLa) | Potency (Hek293T) | Potency (JEG-3) | Potency (OV90) | Potency (PA-1) | Potency (Tov-21-G) | Potency (Tov112D)

CC1(C)CC[C@]2(C(=O)O[C@@H]3O[C@H](CO)[C@@H](O)[C@H](O)[C@H]3O)CC[C@]3(C)C(=CCC4[C@@]5(C)C[C@@H](O)[C@H](O)[C@](C)(C(=O)O)C5CC[C@]43C)C2C1O (stereo partly specified)
inactive: Potency (C33A) | Potency (CAOV3) | Potency (CASKI) | Potency (Es-2) | Potency (HeLa) | Potency (Hek293T) | Potency (JEG-3) | Potency (OV90) | Potency (PA-1) | Potency (Tov-21-G) | Potency (Tov112D)
